The panel holds about 83,000 compounds, 20% with a hit somewhere; the sample as a whole holds those more often.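 Cells were grown in 96-well plates and exposed to the test compound at a single concentration for 48 hours; results are reported as percent growth, with values below 10 considered active.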 A number with no mark means an inactive call. Activity calls are given as the source filed them.
Columns and labels:
Assay in all cases: NCI-60 one-dose screen, 48 h (100 = growth as untreated, 0 = no growth, -100 = all killed)
Details in all cases: 10 µM unless noted
NCI-H23 lung = system: NCI-H23 lung
NCI-H226 lung = system: NCI-H226 lung
NCI-H322M lung = system: NCI-H322M lung
HOP-62 NSCLC = system: HOP-62 NSCLC
NCI-H460 lung = system: NCI-H460 lung
HOP-92 NSCLC = system: HOP-92 NSCLC
NCI-H522 lung = system: NCI-H522 lung
A549/ATCC NSCLC = system: A549/ATCC NSCLC
786-0 renal = system: 786-0 renal
COLO 205 colon = system: COLO 205 colon

Row | SMILES | growth (NCI-H23 lung) | growth (NCI-H226 lung) | growth (NCI-H322M lung) | growth (HOP-62 NSCLC) | growth (NCI-H460 lung) | growth (HOP-92 NSCLC) | growth (NCI-H522 lung) | growth (A549/ATCC NSCLC) | growth (786-0 renal) | growth (COLO 205 colon)
1 | Cn1cc(-c2noc(-c3cn(C)c4ncccc34)n2)c2cc(Cl)ccc21 | 91.5% | 115% | 91.2% | 93.2% | 88% | 135% | 7.71% (active) | 79.7% | 95.4% | 91.9%
2 | O=C(Nc1cccc(C2=NCCN2)c1)c1cccc(C(=O)Nc2cccc(C3=NCCN3)c2)c1 | 95.4% | 90.5% | 92.4% | 97.1% | 102% | 101% | 94.1% | 102% | 103% | 99.8%
3 | CC(C)C1=NOC(=O)C1=Cc1cn(-c2ccccc2)nc1-c1cccc([N+](=O)[O-])c1 | 91.9% | 102% | 98.1% | 99.1% | 87.9% | 88.8% | 74.7% | 97% | 76.7% | 109%
4 | O=c1c2c3c(sc2n2cnnc2n1Cc1ccccc1)CCCC3 | 100% | 85% | 104% | 119% | 97.7% | 89.8% | 79.2% | 91.7% | 100% | 83.3%
5 | CC(C)CCNCC(C)(C)O | 101% | 111% | 106% | 95.5% | 114% | 96.6% | 98.7% | 105% | 111% | 118%
6 | COc1cc(C)cc2oc3oc(=O)c(-c4nc5ccccc5s4)cc3c(=O)c12 | 96.9% | 87.5% | 90% | 91.6% | 84.1% | 76.1% | 95.7% | 109% | 105% | 110%
7 | CCOC(=O)c1c[nH]n2c(=S)ncnc12 | 97.4% | 97.4% | 110% | 89.8% | 115% | 113% | 96.8% | 106% | 95.8% | 100%
8 | CCCC(NC(=O)OCc1ccccc1)C(=O)O (stereo not given) | -1.29% (active) | 89.5% | 121% | 111% | 97.9% | 82.2% | 16.2% | 79.5% | 108% | 137%
9 | CC1(C)S[C@@H]2[C@H](NC(=O)[C@H](C(=O)O)c3cccs3)C(=O)N2[C@H]1C(=O)O | 102% | 105% | 108% | 105% | 113% | 122% | 75.8% | 102% | 97.1% | 111%
10 | COc1ccccc1S(=O)Nc1ccccc1 (stereo not given) | 104% | 102% | 94.9% | 124% | 93.6% | 98.5% | 74.9% | 74.4% | 103% | 117%
11 | NS(=O)(=O)c1ccc(CCN2C(=O)/C(=C\c3ccccc3)C=C2c2ccc(Cl)cc2)cc1 | 104% | 102% | 89.8% | 95.5% | 99.3% | 76.3% | 91.8% | 99.1% | 96.4% | 115%
12 | NNC(=O)c1ccc(C(=O)NN)cc1 | 101% | 97.6% | 102% | 115% | 104% | 104% | 101% | 100% | 114% | 138%
13 | O=C1Cc2c(sc3c(F)cccc23)C(c2ccccc2[N+](=O)[O-])N1 (stereo not given) | 98.6% | 79.3% | 99% | 91.5% | 76.9% | 92.2% | 102% | 106% | 110% | 113%

Reference: PubChem BioAssay (NCI)
